Compounds with a hit are over-represented: about 2.6% of the library has one in this group of screens.
EBV LMP1 NFkB: EBV LMP1-driven NF-kappaB luciferase reporter inhibitors, primary screen, cell-based, luminescence, single point; actives 0.69% (n = 350,000); LMP1-induced NF-kappaB luciferase reporter cells; inhibition, % at 12.5 µM; in the data active = inhibition above about 41%
TROY signal inh: inhibitors of TROY-driven NF-kB signaling, primary screen, Q293 LMP1-TROYcd cells, NF-kB luciferase, uHTS | inhibition, % at 10 µM | AID 1347056, 2019 | actives 0.98% (n = 360,000) | Q293 LMP1-TROYcd NF-kB luciferase reporter, 4 h;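 active = compounds whose plate-normalised and pattern-corrected inhibition of the luciferase reporter signal at the single screening dose is 50% or more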
TWEAK Fn14 block: inhibitors of TWEAK-Fn14 signaling, primary screen, luciferase reporter cells, uHTS; AID 1159606, 2016; TWEAK-stimulated Fn14 reporter cells, luciferase luminescence, 8 h; inhibition, % at 10 µM; actives 2% (n = 360,000); in the data active = inhibition above about 50%
aDG glyco act: activators of alpha-DG glycosylation, primary screen, uHTS, Pro5-aDG cells, AlphaScreen; activation, % at 10 µM; alpha-DG glycosylation AlphaScreen (IIH6); 0% Pro5, 100% B10-LARGE cell signal; actives 0.22% (n = 360,000);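 active = activation of at least 8% versus controls, or a plate z-score of at least 8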;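 note: Pro5 are CHO cells carrying HIG-tagged alpha-DG that lacks glycosylation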
LGR2 antag: inhibitors of bursicon-induced LGR2 CRE-luciferase signal, primary screen, cell-based, HEK293, CRE-luciferase reporter, bursicon stimulation | Drosophila bursicon receptor LGR2 (rickets) | bursicon-stimulated, 4 h | inhibition, % at 9.99 µM | actives 0.35% (n = 380,000) | AID 720647, 2013;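 active = drop in luminescence signal, shown as inhibition above about 50% in the replicate tests, limit read from the data, passing the limit was not always enough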;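 note: agonist challenge used bursicon conditioned medium at about half maximal strength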
HSP90 inh: HSP90 inhibitors, primary screen, cell lysate, luminescence; Heat shock protein HSP 90 (rabbit reticulocyte lysate; luciferase refolding); Rabbit reticulocyte lysate, luciferase refolding luminescence, 3 h; inhibition, % at 5.6 µM; actives 0.91% (n = 290,000);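 active = inhibition above the screen-wide mean plus 3 SD, computed separately per campaign, cut at about 16% in these data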;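 note: inhibitors lower the luminescence because luciferase stays unfolded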
Large screens that a line does not name were inactive; ! = not active in a repeat.

Cc1cc(=S)[nH]c2ccccc12	EBV LMP1 NFkB 62.6
O=C(O)C1C2C=CC(C2)C1C(=O)NCCC1=CCCCC1 (configuration not stated)	none
C[C@H](CO)N1C[C@H](C)[C@@H](CN(C)C(=O)C2CCC2)Oc2ncc(-c3cccnc3)cc2C1=O	none (no result: EBV LMP1 NFkB, TROY signal inh, TWEAK Fn14 block, aDG glyco act, HSP90 inh)
Cc1nc(NC(=O)CC(C)C)sc1-c1csc(Nc2ccc(Cl)cc2)n1	none
Cc1ccc(C(=O)NCCn2cc(SCC(=O)Nc3nnc(C)s3)c3ccccc32)cc1	TROY signal inh 77, TWEAK Fn14 block 91, HSP90 inh 50
COCC(=O)N1[C@H](C#N)[C@@H](c2ccccc2-c2cccc(C)c2)[C@@H]1CO	none (no result: EBV LMP1 NFkB, TROY signal inh, TWEAK Fn14 block, aDG glyco act, HSP90 inh)
Cc1noc(C)c1NC(=O)N(C)C[C@H]1Oc2ccc(NC(=O)NC3CCCCC3)cc2CC(=O)N([C@H](C)CO)C[C@H]1C	none (no result: EBV LMP1 NFkB, TROY signal inh, TWEAK Fn14 block, aDG glyco act, HSP90 inh)
O=C(NCCn1cc(SCc2ccccc2F)c2ccccc21)c1c(F)cccc1F	TWEAK Fn14 block 62 (no result: LGR2 antag)
O=C(NC(NC(=S)Nc1c(Cl)cc(Cl)cc1Cl)C(Cl)(Cl)Cl)OCc1ccccc1 (configuration not stated)	none
CO[C@@H]1CN(C)C(=O)c2ccc(NC(=O)C3CC3)cc2OC[C@@H](C)N(C(=O)C2CCCCC2)C[C@H]1C	none (no result: EBV LMP1 NFkB, TROY signal inh, TWEAK Fn14 block, aDG glyco act, HSP90 inh)
Cc1ccc(C(=O)N/N=C/C2=Cc3ccccc3OC2C)cc1 (configuration not stated)	none
CCOC(=O)C(=CNc1ccc(-c2ccco2)c(Cl)c1)C(=O)OCC	EBV LMP1 NFkB 47.3 (no result: LGR2 antag)
CCCn1nnc(NC(=O)c2ccc(OC)cc2)n1	none (no result: LGR2 antag)
O=C(Cc1ccc(Cl)cc1)NCC(=O)N1CCCCC1	EBV LMP1 NFkB 45
C1CCC(C(CC2CCCCN2)C2CCCCC2)CC1 (configuration not stated)	LGR2 antag 57.9!
Cc1cccc(C)c1N(CC(=O)Nc1cc(Cl)ccc1Oc1ccccc1)S(C)(=O)=O	TROY signal inh 51.7 (no result: LGR2 antag)
COc1cccc(CN2[C@H](CO)[C@@H](c3ccccc3)C23CN(C(=O)C2CCC2)C3)c1	none (no result: EBV LMP1 NFkB, TROY signal inh, TWEAK Fn14 block, aDG glyco act, HSP90 inh)
CSc1nc(N)nc(SCC(=O)C23CC4CC(CC(C4)C2)C3)c1C#N	EBV LMP1 NFkB 69.0, TROY signal inh 54.4, TWEAK Fn14 block 93.4
COc1ccc(NC(=O)Nc2nnc(CC(=O)Nc3ccccc3)s2)cc1	none
CC(=O)c1ccc(N=Nc2ccc(N(C)C)cc2)cc1	TROY signal inh 54, TWEAK Fn14 block 104 (no result: LGR2 antag)
CCCCC(=O)NC(c1ccc(Cl)cc1Cl)c1ccc2cccnc2c1O (configuration not stated)	EBV LMP1 NFkB 69
CCCc1nnc(NC(=O)C(=O)NCCN(CC)CC)s1	TROY signal inh 54 (no result: LGR2 antag)
C[C@@H]1CN([C@H](C)CO)C(=O)c2cc(-c3ccc(F)cc3)cnc2O[C@H]1CN(C)C(=O)Cc1ccccn1	none (no result: EBV LMP1 NFkB, TROY signal inh, TWEAK Fn14 block, aDG glyco act, HSP90 inh)
C/C(N)=C(/C#N)C(=O)CSc1nnc(-c2ccccc2Br)o1	TWEAK Fn14 block 73.5
Cc1noc(C)c1NC(=O)Nc1ccc2c(c1)CC(=O)N([C@@H](C)CO)C[C@@H](C)[C@H](CN(C)C(=O)NC(C)C)O2	none (no result: EBV LMP1 NFkB, TROY signal inh, TWEAK Fn14 block, aDG glyco act, HSP90 inh)
C[C@@H]1CN([C@H](C)CO)C(=O)Cc2cc(NC(=O)CCCCCC(=O)Nc3ccccc3N)ccc2O[C@H]1CN(C)S(C)(=O)=O	none (no result: EBV LMP1 NFkB, TROY signal inh, TWEAK Fn14 block, aDG glyco act, HSP90 inh)
O=C(C[C@H]1C[C@@H]2c3cc(NC(=O)Cc4ccncc4)ccc3O[C@@H]2[C@H](CO)O1)NCCN1CCCCC1	none (no result: EBV LMP1 NFkB, TROY signal inh, TWEAK Fn14 block, aDG glyco act, HSP90 inh)
N#CCSc1nccc(-c2cc(Cl)sc2Cl)n1	none (no result: LGR2 antag)
CN(C)CC(=O)N1CC2(C1)[C@@H](c1ccccc1)[C@@H](CO)N2C(=O)C1CCC1	none (no result: EBV LMP1 NFkB, TROY signal inh, TWEAK Fn14 block, aDG glyco act, HSP90 inh)
Cc1csc2ncnc(N3CCN(C(=O)Nc4ccc(OC(F)(F)F)cc4)CC3)c12	TWEAK Fn14 block 62.6 (no result: LGR2 antag)
CCC(=O)N1[C@H](CO)[C@H](c2ccc(C3=CCCC3)cc2)[C@@H]1CN(C)C(C)=O	none (no result: EBV LMP1 NFkB, TROY signal inh, TWEAK Fn14 block, aDG glyco act, HSP90 inh)
O=C(Nc1ccc(S(=O)(=O)Nc2ncccn2)cc1)c1cccnc1	none (no result: LGR2 antag)
COCCn1c(SCC(=O)N2CCCc3ccccc32)nc2c(c1=O)SC(C)C2 (configuration not stated)	none
CCCn1nc([N+](=O)[O-])c(C(C#N)c2nc3ccccc3o2)c(Cl)c1=O (configuration not stated)	TROY signal inh 57
O=C(C1CC1)N1CCc2cc(Br)cc(S(=O)(=O)NCCCN3CCCCC3)c21	none
CCOc1ccc(NC(=O)Cn2cc(C(=O)CC)c3ccccc32)cc1	EBV LMP1 NFkB 70.9 (no result: LGR2 antag)
O=C(NC(NC(=S)Nc1ccccc1Cl)C(Cl)(Cl)Cl)c1cccc(Cl)c1 (configuration not stated)	TWEAK Fn14 block 76
CCC(=O)NC1=C(Nc2ccc(N)cc2)C(=O)c2ccccc2C1=O	TWEAK Fn14 block 52
O=C(/C=C/c1ccccc1)/C=C/c1ccccc1	TWEAK Fn14 block 90
S=C(NCc1ccccn1)NN=Cc1ccccn1	EBV LMP1 NFkB 61 (no result: HSP90 inh)
COc1ccc(-n2c(SCC(=O)Nc3cc(C)on3)nc3c(c2=O)SCC3)cc1OC	none
Cc1cc(C)c(NC(=O)CN(C)CC(=O)Nc2cccc(S(=O)(=O)N(C)c3ccccc3)c2)c(C)c1	TWEAK Fn14 block 53 (no result: HSP90 inh)
CCCNC(=O)N1CC2(CCN(S(=O)(=O)c3cccc(OC)c3)CC2)c2c(n(C)c3cc(OC)ccc23)[C@H]1CO	none (no result: EBV LMP1 NFkB, TROY signal inh, TWEAK Fn14 block, aDG glyco act, HSP90 inh)
CCOc1ccc(C(=O)N2CCCC(c3nc(-c4cccs4)no3)C2)cc1 (configuration not stated)	TROY signal inh 64, TWEAK Fn14 block 63
C[C@H](CO)N1C[C@H](C)[C@H](CN(C)C(=O)Nc2ccc(F)cc2)Oc2c(NC(=O)Nc3cccc4ccccc34)cccc2C1=O	none (no result: EBV LMP1 NFkB, TROY signal inh, TWEAK Fn14 block, aDG glyco act, HSP90 inh)
Cc1nc2ccccn2c1-c1ccnn1S(=O)(=O)c1ccc(F)cc1	TWEAK Fn14 block 52
O=C1[C@H]2[C@@H](c3ccccc3)N[C@]3(CCCN(Cc4ccc(C(F)(F)F)cc4)C3=O)[C@H]2C(=O)N1Cc1ccccc1	none (no result: HSP90 inh)
Cc1c(C(=O)Nc2cccc(Cl)c2)oc2ccc(S(=O)(=O)N3CCC4(CC3)OCCO4)cc12	TWEAK Fn14 block 62
N#Cc1c(N)nc(SCC(=O)C23CC4CC(CC(C4)C2)C3)c(C#N)c1-c1ccc(Cl)cc1	none
CCNC(=O)Nc1ccc2c(c1)C(=O)N(C)[C@@H]1CC[C@@H](CC(=O)NCC3CCCCC3)O[C@H]1CO2	none (no result: EBV LMP1 NFkB, TROY signal inh, TWEAK Fn14 block, aDG glyco act, HSP90 inh)
Cc1ccc(C)c(NC(=S)NC(NC(=O)OCc2ccccc2)C(Cl)(Cl)Cl)c1 (configuration not stated)	TWEAK Fn14 block 61
Clc1ccc(-c2ccnc(Oc3cc(Cl)ccc3Cl)n2)cc1	none

High-throughput results: PubChem BioAssay, several laboratories
